HP1b binding inh: blocks HP1-beta chromodomain binding to methylated histone tails. P83916. AID 540317. Potency, µM (series often up to 114 µM), inactives show top-dose activity change, negative = inhibition, usual class: inhibitors. AlphaScreen HP1-beta / biotin-H3K9me3 peptide binding. 390,000 compounds, 0.56% hits; further: potency means the concentration at half of the fitted maximal effect; nearly all actives have a fitted effect of over 70% in size
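HP1-beta protein (50 nM final) preincubated 30 min at room temperature with biotinylated H3(1-18)K9me3 peptide (50 nM) in PBS pH 7.4, 0.01% Tween-20, then compound added for 30 min. AlphaScreen streptavidin donor/nickel chelate acceptor beads (10 ug/mL final), 30 min dark, luminescence read.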
JMJD2A Tudor inh: inhibitors of human JMJD2A Tudor domain. O75164. AlphaScreen JMJD2A-Tudor / H3K4me3 peptide binding. Potency, µM (highest dose often 114 µM), without a hit: top-dose activity change, negative = inhibition, hits mostly inhibitors. 390,000 compounds, 4.4% hits; further: potency means the concentration at half of the fitted maximal effect; on the % scale 0 is the no-effect control and ±100 the full control effect; nearly all actives have a fitted effect of over 50% in size
Target sequence (O75164 whole entry, looked up, the tested form may be a part): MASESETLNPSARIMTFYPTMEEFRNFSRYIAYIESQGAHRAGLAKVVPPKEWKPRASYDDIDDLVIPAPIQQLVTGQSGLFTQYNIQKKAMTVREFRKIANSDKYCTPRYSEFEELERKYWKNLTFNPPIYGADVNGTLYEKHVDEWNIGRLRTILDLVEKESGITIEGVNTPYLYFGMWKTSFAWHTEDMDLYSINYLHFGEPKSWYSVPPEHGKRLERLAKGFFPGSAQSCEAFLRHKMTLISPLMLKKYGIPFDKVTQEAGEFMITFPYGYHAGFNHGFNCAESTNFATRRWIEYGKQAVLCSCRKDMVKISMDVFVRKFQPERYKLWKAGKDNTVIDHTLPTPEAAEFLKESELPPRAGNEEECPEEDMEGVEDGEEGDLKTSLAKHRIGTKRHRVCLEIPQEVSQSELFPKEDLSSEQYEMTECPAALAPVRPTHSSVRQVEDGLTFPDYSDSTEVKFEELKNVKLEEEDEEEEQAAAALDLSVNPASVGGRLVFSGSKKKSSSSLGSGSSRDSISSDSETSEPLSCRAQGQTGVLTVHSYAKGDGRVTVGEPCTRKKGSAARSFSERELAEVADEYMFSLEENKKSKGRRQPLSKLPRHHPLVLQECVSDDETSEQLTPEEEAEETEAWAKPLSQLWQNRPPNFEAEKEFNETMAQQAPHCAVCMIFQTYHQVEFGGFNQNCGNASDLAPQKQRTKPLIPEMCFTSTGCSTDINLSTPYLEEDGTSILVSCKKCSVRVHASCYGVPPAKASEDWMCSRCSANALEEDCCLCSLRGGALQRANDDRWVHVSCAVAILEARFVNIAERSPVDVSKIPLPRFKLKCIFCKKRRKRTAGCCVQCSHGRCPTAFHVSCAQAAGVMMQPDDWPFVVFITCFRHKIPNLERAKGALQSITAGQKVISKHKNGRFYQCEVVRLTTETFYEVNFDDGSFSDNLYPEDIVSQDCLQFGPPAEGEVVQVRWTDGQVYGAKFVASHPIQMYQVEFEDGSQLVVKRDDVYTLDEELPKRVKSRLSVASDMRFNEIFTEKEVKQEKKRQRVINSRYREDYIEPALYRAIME
PI5P4K alpha inh: PI5P4K alpha (human) kinase inhibition | P48426 | PI5P4Kalpha enzyme, ADP-Glo luminescence, 60 min; stronger effect = lower value | max response, % | 330,000 compounds, 1.2% hits; active means max response of -50% or lower; inconclusive means between -30% and -50%; inactive means -30% or higher; further: value at the top dose of about 77 µM; on the % scale 0 is the no-effect control and ±100 the full control effect
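ADP-Glo luminescence end-point read after a 60 min room-temperature kinase reaction of PI5P4Kalpha plus substrate, initiated with ATP at 5 microM final. Buffer: 0.038 M HEPES pH 7.4, EGTA, 0.1% CHAPS, 5% DMSO.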
G9a block: inhibitors of human histone lysine methyltransferase G9a. Q96KQ7. G9a H3K9 monomethylation, AlphaScreen, 2 h. Potency, µM (series often up to 102 µM), for inactives: at the highest dose activity, negative = inhibition, usual class: inhibitors. 350,000 compounds, 8.8% hits. AID 504332; further: potency means the concentration at half of the fitted maximal effect; on the % scale 0 is the no-effect control and ±100 the full control effect; nearly all actives have a fitted effect of over 75% in size
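G9a (20 nM) was preincubated 15 min with compound, then reacted 2 h at room temperature with 500 nM biotin-H3K9 peptide and 20 µM SAM. Monomethyl-H3K9 detected by AlphaScreen using anti-H3K9me1 antibody.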
PLK1 PBD block: blocks phosphopeptide binding to human PLK1 polo-box domain; P53350; Plk1 PBD binding of FITC phosphopeptide, fluorescence polarization; Potency, µM, for inactives: max response, negative = inhibition, usual class: inhibitors; 360,000 compounds, 2.8% hits; further: potency means the concentration at half of the fitted maximal effect; series mostly up to about 57 µM; on the % scale 0 is the no-effect control and ±100 the full control effect; nearly all actives have a fitted effect of over 65% in size
BAZ2B block: blocks human BAZ2B; AlphaScreen BAZ2B-H3K14Ac peptide displacement; 360,000 compounds, 4.4% hits; Potency, µM (series often up to 114 µM), inactives show at the highest dose activity change, negative = inhibition, usual class: inhibitors; further: potency means the concentration at half of the fitted maximal effect; on the % scale 0 is the no-effect control and ±100 the full control effect; nearly all actives have a fitted effect of over 60% in size
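Compounds, titrated to a top concentration of 110 uM, were incubated 30 min at room temperature with preformed BAZ2B/acetyl-K14 H3 peptide complex (50 nM each). Proximity signal was measured by AlphaScreen after 20 min with beads.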
Numbers without * were called inactive; ? = inconclusive; / = no result shown; [ ] = dose if it differs, or a comment. Sampled rows, rich in hits. Any-hit rate of the full collection: about 12%. Unless noted, the call rests on the fitted dose curve; in most records, active means well fitted curve in the direction sought with a large enough effect; inconclusive means small, poorly fitted or top-dose-only effect, or another doubt; inactive means no such curve, though single readings can be large; an effect the other way counts as inactive or inconclusive.

SMILES	HP1b binding inh	JMJD2A Tudor inh	PI5P4K alpha inh	G9a block	PLK1 PBD block	BAZ2B block
Cc1c(C)n(C)c2ccc(C(=O)NCCCN3CCCCC3C)cc12 (centres undefined)	33%	?	22	-8%	-12%	?
O=Nc1c(-c2c(O)[nH]c3cc(Br)ccc23)[nH]c2ccccc12	4µM*	3.2µM*	-75*	8.4µM*	-3%	4µM*
O=C(NC(=S)Nc1ccc(F)cc1)c1ccc2c(c1)OCCO2	23%	-29%	1	?	-22%	?
O=[N+]([O-])c1ccc(NN=Cc2cccc3ccccc23)nc1	2%	-15%	1	/	-6%	/
Cc1ccc(CNC(=O)CO/N=C/c2ccc3c(c2)OCO3)cc1	-3%	-21%	-5	21%[59 µM]	27µM*	7%
Cc1oc2c(Cl)c(Cl)c(O)c(CN(C)C)c2c1C(=O)c1ccc(Cl)cc1	-5%	?	-6	?	0%	45µM*
CC1(C)NC(=O)N(CC(=O)OCC(=O)N2CCN(S(=O)(=O)c3ccccc3)CC2)C1=O	27%	-7%	-3	-3%	-5%	1%
CC(=O)c1ccc2noc(-c3ccc(C)cc3)c2c1	105%	7%	-2	28%	-8%	39%
O=C1CCc2cc(S(=O)(=O)N3CCC(C(=O)NCCC4=CCCCC4)CC3)ccc2N1	9%	?	2	0%	21µM*	?
CCOc1ccccc1NC(=O)CSc1ccc2nc(-c3ccccc3)cn2n1	35%[57 µM]	2%	/	?	/	12%
Cc1cc(=O)n2[nH]c(N)c(N=Nc3ccccc3)c2n1	11%	-21%	-9	-9%[59 µM]	-5%	0%
Cc1cc2oc(=O)cc(CSc3nnc(-c4cccs4)o3)c2cc1C(C)C	-7%	89µM*	8	35µM*	24µM*	-8%
COc1ccc(OC)c(NC(=O)C(C)N2c3cccc4cccc(c34)S2(=O)=O)c1 (centres undefined)	27%	-17%	3	17%	-1%	-1%
O=C1OCCC1Sc1nnc(-c2ccccc2)o1 (centres undefined)	24%	-13%	-2	2%	-8%	-2%
Cn1cccc1/C=C1\CCC/C(=C\c2cccn2C)C1=O	22µM*	56µM*	10	?	22%	22µM*
OCCNCCCCOc1ccc(OCc2ccccc2)cc1	-1%	-34%	18	18%[59 µM]	7%	-9%
Cc1[nH]n(-c2ccccc2)c(=O)c1N=Nc1cccc([N+](=O)[O-])c1	-9%	?	3	/	-5%	?
Clc1ccccc1OCCCn1ccnc1	?	18µM*	-7	25µM*	4%	79µM*
O=C(CNC(=O)c1ccco1)OCC(=O)c1ccc(Cl)cc1	34%	-2%	-1	29%	-4%	-27%
OC(CNCc1ccco1)COc1ccccc1 (centres undefined)	33%	-20%	4	-12%[59 µM]	-6%	18%
CC(=O)N/N=C/c1c(C)[nH]n(-c2ccccc2)c1=O	24%	50µM*	-3	-3%	-17%	79µM*
COc1ccc(NC(=O)C2CCCN(S(=O)(=O)c3ccc(F)cc3)C2)cc1 (centres undefined)	34%	-2%	/	7%[59 µM]	/	-2%
CCn1ncc(C2=NOC(C(=O)NCc3ccccc3)C2)c1C (centres undefined)	-8%	-1%	/	45µM*	?	1%
CCOc1cccc(CC(=O)NCc2ccc3c(c2)CCN3C(=O)c2cccc(C)c2)c1OCC	32%	-28%	/	-38%[59 µM]	/	-26%
CSc1ccc(CN(C)C(=O)c2cc(Cl)c3c(c2)OCCO3)cc1	13%	-17%	-2	56µM*	0%	?
SMILES	HP1b binding inh	JMJD2A Tudor inh	PI5P4K alpha inh	G9a block	PLK1 PBD block	BAZ2B block
Cc1ccccc1NC(=S)NNc1ncc(C(F)(F)F)cc1Cl	12%	-17%	-6	?	-25%	-6%
CCOc1ccc(-c2cc(CCCC(=O)NCCc3cc(OC)c(OC)c(OC)c3)no2)cc1	25%	-20%	/	0%[59 µM]	/	-16%
COc1ccc(/C=N/NC(=O)c2ccc3c(c2)OCO3)cc1	26%	-11%	5	79µM*	-4%	?
COc1ccc(C(=O)NCC(c2ccc3c(c2)OCO3)N2CCN(C)CC2)cc1 (centres undefined)	29%[57 µM]	2%	/	-4%[59 µM]	/	1%
Oc1ccccc1C(=S)N1CCN(C(=S)c2ccccc2O)CC1	?	-33%	-10	3.5µM*	24µM*	6%
CCN1CCN(C2=C(NS(=O)(=O)c3ccc(Br)cc3)C(=O)c3ccccc3C2=O)CC1	-17%	?	2	45µM*	-19%	45µM*
O=C(NNS(=O)(=O)c1ccc(Cl)cc1)c1sccc1-n1cccc1	-4%	13µM*	/	?	-10%	-36%
CC(CNC(=O)c1ccccc1Cl)c1ccccc1 (centres undefined)	53%	1%	2	/	2%	-10%
CC(=O)N1CCc2c(sc3c2c(=O)n(CCc2ccccc2)c(=O)n3Cc2ccccc2C)C1	-7%	?	/	?	/	-35%
Cc1ccc(-n2nc(-c3ccc(F)cc3)c3cnc4cc5c(cc4c32)OCO5)cc1C	20%	-20%	/	9%[59 µM]	/	/
Cc1ccc([N+](=O)[O-])cc1S(=O)(=O)N1CCNCC1	1%	-22%[11.4 µM]	-15	-9%	15µM*	-17%
CC(C)C[C@H](NC(=O)NCc1ccc(Cl)cc1)C(=O)O	13%	-25%	5	35µM*	-1%	2%
CCOc1nc2cnccc2n(CC(=O)Nc2ccc(C)c(C)c2)c1=O	26%	11%	-1	42%	5%	-23%
Cc1ccc(C(=O)Nc2sc(C)c(-c3ccccc3)c2C(N)=O)cc1[N+](=O)[O-]	-44%	?	-6	40µM*	19µM*	4%
Nc1ccc2nn(-c3cc([N+](=O)[O-])ccc3O)nc2c1	26%	-12%	-29	40µM*	-9%	-9%
O=c1cc(NS(=O)(=O)c2ccccc2)nc(SCc2ccc(Cl)cc2)[nH]1	35%	-21%	21	-34%[59 µM]	-7%	79µM*
COc1cc2ncnc(NCc3cccc(F)c3F)c2cc1OC	49%	-9%	-15	45µM*	-7%	-4%
O=C(Nc1cccc(F)c1)C1CC(=O)N(c2ccc(Cl)cc2)C1 (centres undefined)	26%	1%[57.1 µM]	5	-26%[2.33 µM]	?	-6%
COc1ccc(N2CCN(CC(O)COc3ccc(C(C)(C)C)cc3)CC2)cc1 (centres undefined)	-1%	79µM*	/	?	/	?
CCOc1cccc(=O)c2c(C)n(CC(=O)c3ccccc3)c(C)c12	79µM*	-27%	?	?	-10%	-28%
O=C(Cn1c(=O)nc(-c2ccccc2F)c2cc(Cl)ccc21)N1CCN(c2ccccc2F)CC1	-8%	-26%	/	-1%[59 µM]	/	-22%

High-throughput results as filed in PubChem.
